# Bcl-xL primary – inhibitors of human Bcl-xL, primary screen, biochemical, fluorescence polarization, HTS. Bcl-2-like protein 1 (Homo sapiens), Q07817. GST-Bcl-xL / FITC-Bim BH3 peptide fluorescence polarization. inhibition, % at 10.9 µM. 320,000 compounds, 0.7% hits;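 active means inhibition above the mean of all tested compounds plus 3 SD, cutoff set per campaign, cut at about 30% in these data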;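 further: 0% = DMSO wells and 100% = unlabeled Bim-BH3 peptide competitor; inhibitors lower millipolarization by displacing the labeled peptide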
# Target sequence (Q07817 whole entry, looked up): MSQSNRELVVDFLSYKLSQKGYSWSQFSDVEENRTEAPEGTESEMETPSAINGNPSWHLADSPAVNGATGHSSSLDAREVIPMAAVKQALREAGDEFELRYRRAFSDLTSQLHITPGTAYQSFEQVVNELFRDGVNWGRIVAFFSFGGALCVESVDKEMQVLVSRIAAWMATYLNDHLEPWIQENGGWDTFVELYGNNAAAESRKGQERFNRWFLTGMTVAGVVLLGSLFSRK
# LANA-H2B inh – blockers of LANA interaction with H2A/H2B – biochemical, FP readout, HTS, primary screen; Protein LANA1 (Human herpesvirus 8 type P (isolate GK18)), Q9QR71; inhibition, % (concentration not given with the values); 320,000 compounds, 0.6% hits; cell-free LANA-H2A/H2B peptide, fluorescence polarization; AID 2629, 2010; in the data active means inhibition mostly above about 10%, no sharp cut-off; inactive means mostly below about 6.7%
# Yeast superoxide – reduction of superoxide in aged yeast, primary screen, HTS. S. cerevisiae aged cells, superoxide DHE fluorescence; active compounds read low. superoxide response (% of plate mean), % at 10 µM. 330,000 compounds, 0.18% hits;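 active means superoxide response under a set limit, about three screen SD below normal, cut at about 65% in these data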;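 further: yeast aged for seven days with compound at 30 °C before DHE staining; 100% = average MFI of all compound-treated wells on the plate with controls excluded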
# MEX-5 binding – MEX-5 zinc finger RNA-binding disruptors – biochemical, C. elegans, fluorescence polarization, MLPCN library, primary screen; Zinc finger protein mex-5 (Caenorhabditis elegans), Q9XUB2; MEX-5/FITC-TCR2 RNA binding; active compounds read low; activity score (negative = inhibition of binding), % at 10 µM; 300,000 compounds, 0.38% hits;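 active means inhibition past about -25% in most replicates, and total fluorescence under double the plate's negative control median, limit read from the data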;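 further: 0% = DMSO and -100% = 5 µM competing unlabeled TCR2 RNA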
# MCL1 BIM primary – inhibitors of MCL1 binding to BIM-BH3, primary screen, biochemical, fluorescence polarization | Induced myeloid leukemia cell differentiation protein Mcl-1 (Homo sapiens), Q07820 | GST-MCL1 / FITC-Bim-BH3 fluorescence polarization | inhibition, % at 10.9 µM | 320,000 compounds, 0.68% hits | AID 2057, 2009;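 active means inhibition above the mean inhibition of all tested compounds plus 3 SD, set per campaign, cut at about 40% in these data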;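 further: 0% = DMSO wells and 100% = unlabeled Bim-BH3 peptide control; higher means more loss of mP so more displacement of Bim peptide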
# Target sequence (Q07820 whole entry, looked up): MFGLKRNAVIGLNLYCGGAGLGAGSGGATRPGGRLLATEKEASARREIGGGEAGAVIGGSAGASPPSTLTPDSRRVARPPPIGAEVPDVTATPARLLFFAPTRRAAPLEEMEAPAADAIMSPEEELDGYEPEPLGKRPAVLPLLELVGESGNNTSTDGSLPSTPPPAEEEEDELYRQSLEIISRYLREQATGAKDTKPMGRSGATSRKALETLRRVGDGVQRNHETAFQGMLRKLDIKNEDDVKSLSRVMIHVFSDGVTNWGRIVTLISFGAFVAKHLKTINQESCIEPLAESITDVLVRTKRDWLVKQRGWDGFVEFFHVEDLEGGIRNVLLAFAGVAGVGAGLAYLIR
# GLD-1 RNA inh – GLD-1/TGE RNA complex disruptors, primary screen, biochemical, fluorescence polarization | Female germline-specific tumor suppressor gld-1 (Caenorhabditis elegans), Q17339 | inhibition, % at 5.96 µM | purified GLD-1 + fluorescein TGE RNA | 320,000 compounds, 0.44% hits;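 active means percent inhibition above a per-plate cutoff, the plate mean of test compounds plus 3 SD, cut at about 30% in these data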;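 further: 0% = DMSO wells with GLD-1 and probe and 100% = wells lacking GLD-1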
# CR mimetic CP – superoxide lowering in aged yeast cells, confirmation, cherry picked compounds; shares compounds with Yeast superoxide; S. cerevisiae aging, superoxide DHE fluorescence; active compounds read low; superoxide response (% of plate), % at 10 µM; 850 compounds, 1% hits;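 active means superoxide signal below 65% of the plate average of sample wells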;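 further: cells aged with compound for 7 days at 30 degrees C before staining; 100% equals mean DHE fluorescence of all compound wells on the plate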
# DHE fluor count – DHE quenching or ROS scavenging interference in aged yeast, artefact control for yeast caloric restriction mimetic project, S. cerevisiae BY4741, flow cytometry; shares compounds with Yeast superoxide; fluorescence response, % at 10 µM; 850 tested, under 10 active; DHE fluorescence; active compounds read low;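 active means fluorescence response below 15%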;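 further: percent of the mean fluorescence averaged over all compound wells on the plate; lower means stronger quenching of DHE signal or ROS scavenging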
# Active calls of the source: *; nt = not tested or not shown; ! = a repeat was not active. Sampled rows, rich in hits. Any-hit rate of the full collection: about 1.9%.
SMILES,Bcl-xL primary,LANA-H2B inh,Yeast superoxide,MEX-5 binding,MCL1 BIM primary,GLD-1 RNA inh,CR mimetic CP,DHE fluor count
COc1ccc(OC)c(-n2nnnc2SCC(=O)NCCc2ccccc2)c1,-1.6,3.4,52.6*,1.3,-3.1,0.0,113.7,114.0
Cc1nnsc1C(=O)NNS(=O)(=O)c1cc(C(F)(F)F)cc(C(F)(F)F)c1,3.3,-4.6,58.9*,-3.0,3.7,5.8,95.9,95.7
CC1(C)C(=O)CC[C@@]2(C)[C@H]1CC[C@@]1(C)CC3=C(CC[C@@H]12)[C@@]1(C)CCC(=O)C(C)(C)[C@@H]1CC3,8.6,0.4,63.9*,nt,7.9,-1.7,95.0,99.9
COc1ccc(/C=N/NC(=O)C(=O)/C=C2\NC3(CCCC3)Cc3ccccc32)cc1,6.3,-1.3,83.9,0.7,11.6,0.3,nt,nt
CC(C)(C)c1ccc(NS(=O)(=O)c2ccc(N)cc2)cc1,2.0,1.3,92.6,1.4,4.3,0.4,131.2,118.9
O=C(/C=C/c1ccccc1[N+](=O)[O-])NCc1ccccc1Cl,3.4,-2.8,64.2*,2.0,4.7,5.1,116.3,104.5
c1ccc(CSc2cc3ccccc3[nH]2)cc1,5.1,-2.4,96.1,0.7,3.7,-1.3,nt,nt
CC(C)c1ccc(/C=C/C(=O)NC(=S)Nc2ccc(CN3CCOCC3)cc2)cc1,4.2,0.0,61.5*,0.0,0.5,2.0,101.5,91.8
CCc1ccc(N(C(=O)CCC(=O)Nc2cc(C)on2)C(C(=O)NC(C)(C)C)c2ccc(OC)cc2)cc1 (stereo unspecified),6.7,-1.3,112.0,0.5,3.0,-2.3,nt,nt
CNC(=S)N1N=C(c2cccs2)CC1c1ccc(F)cc1 (stereo unspecified),-5.4,-3.0,65.2*,1.8,1.0,1.9,107.3,94.5
Cc1c(NS(=O)(=O)c2ccccc2)cc(Cl)c(O)c1C,3.7,-0.9,142.3,3.3,6.7,5.7,88.6,99.7
CCN(CC)c1nc2c(c(=O)[nH]c(=O)n2C)n1CCOc1ccccc1,-3.1,6.9,101.2,-1.9,2.2,-9.5,nt,nt
COc1ccc(C2C(C#N)=C(N)OC3=C2C(=O)CC(C)(C)C3)c([N+](=O)[O-])c1OC (stereo unspecified),7.2,-3.7,99.8,-4.6,6.2,3.1,nt,nt
Cc1ccc(C(=O)CNc2cc(C)ccc2C)cc1,2.7,3.5,86.2,-3.3,-1.2,-1.1,nt,nt
Nc1ccnc(Oc2ccc(F)cc2)c1,7.0,0.6,93.2,-0.4,2.9,7.0,nt,nt
N#C/C(=N\Nc1cccc([N+](=O)[O-])c1)C(=O)c1ccc(Br)cc1,0.3,2.7,97.5,-0.1,-0.1,-2.3,nt,nt
O=C(O)Cn1c2ccccc2c2ccccc21,5.7,3.1,122.0,0.1,5.4,7.2,106.9,110.6
Cc1cc([N+](=O)[O-])ccc1NC(=O)C(C)N1CCN(c2ccccn2)CC1 (stereo unspecified),-1.1,0.0,115.8,-1.1,-5.0,-0.6,84.3,96.0
O=C(c1ccco1)N1N=C(c2cccs2)CC1c1ccc(F)cc1 (stereo unspecified),-2.7,1.6,102.8,3.4,-2.3,4.9,nt,nt
O=C(NN=C1CCCCCC1)c1cn(-c2ccccc2)nc1-c1ccccc1,4.3,0.4,63.9*,1.5,12.0,3.3,126.3,102.7
Cc1cc(C)n(-c2nnc(NC34CC5CC(CC(C5)C3)C4)nn2)n1,0.3,-2.8,63.6*,0.0,4.7,0.0,87.0,97.7
CC1(C)CC(NC(=O)C2CCC(=O)N(Cc3ccccc3F)C2)CC(C)(C)C1 (stereo unspecified),nt,nt,nt,-1.9,nt,nt,nt,nt
CCN(CC)CC(=O)Nc1c(C#N)cnn1-c1ccccc1,1.1,-7.4,89.8,2.8,5.5,-9.8,nt,nt
Cc1nc2ccccn2c1C(=O)NNC(=O)Nc1cccc(C(F)(F)F)c1,-8.7,-7.8,64.1*,-2.1,-5.2,-0.2,104.8,89.4
Cc1cc(NC(=O)CSc2nnc(-c3ccc(S(=O)(=O)N4CCCC4)cc3)n2C)no1,-2.2,1.5,51.1*,-1.6,4.4,-1.3,89.8,108.2
SMILES,Bcl-xL primary,LANA-H2B inh,Yeast superoxide,MEX-5 binding,MCL1 BIM primary,GLD-1 RNA inh,CR mimetic CP,DHE fluor count
CC1(C)CC(=O)C=C(Nc2ccc(F)c(Cl)c2)C1,-3.5,-3.2,62.2*,2.3,3.8,-6.0,98.9,94.6
Nc1ncnc2c1c(-c1ccc(Oc3ccccc3)cc1)cn2C1CCCC1,-1.3,-0.4,99.7,nt,-1.4,0.9,nt,nt
CCOC(=O)N1CCN(Cc2nc(-c3cccc(C)c3)no2)CC1,2.8,-7.5,64.0*,2.7,4.1,5.6,110.3,108.9
Cn1c(=O)c(C(=O)NNC(=O)c2ccccc2F)c(O)c2ccccc21,-4.7,-0.6,64.3*,-1.7,-6.3,1.6,90.7,89.0
CN(C)CCNc1ncnc2c1cnn2-c1ccc(Cl)cc1,1.0,-1.6,108.1,-0.9,4.2,4.5,101.1,98.7
Cc1cccc(N2CCN(C(=O)CC(NC(=O)c3ccccc3)c3ccccc3)CC2C)c1 (stereo unspecified),-9.3,-9.6,53.8*,1.8,-12.9,0.5,84.2,90.7
CCc1ccc[n+](-c2[nH]c(=O)sc2/C=N/N=C(\[O-])CCn2c3ccccc3c3ccccc32)c1,20.5,-3.4,83.3,-7.7,32.3,14.4,nt,nt
O=C(Nc1ccc(Br)cc1)c1cnc[nH]1,-7.1,-0.7,100.6,7.3,-8.8,-8.0,nt,nt
NNC(=O)Cn1c2ccccc2c2ccccc21,5.0,4.5,105.0,1.4,1.6,-0.7,105.1,90.4
COc1ccccc1C1CCN(C(=O)c2ccc(Cl)cc2)CC1,-3.7,-3.3,36.6*,-0.3,-12.4,9.1,96.1,101.3
Cc1ccccc1OCC(=O)OCn1nnc2ccccc2c1=O,2.0,0.5,64.6*,-0.6,3.1,3.6,108.7,102.1
Cc1csc(Nc2ccccc2C(F)(F)F)n1,-0.2,1.1,64.3*,5.2,-0.2,-7.3,108.1,100.8
O=C(NCC1CCCO1)c1ccccc1NS(=O)(=O)c1ccc(F)cc1 (stereo unspecified),0.3,0.0,107.8,nt,-7.1,-1.8,nt,nt
OCCOCCOCCn1c2ccccc2c2ccccc21,1.6,-0.6,113.1,0.7,-4.5,1.0,105.1,105.0
CCCCN(C)S(=O)(=O)c1ccc(C(=O)Nc2nnc(C3=COCCO3)o2)cc1,4.1,-0.5,117.6,-0.9,8.5,2.1,99.4,110.0
CCN(CC(=O)Nc1ccccc1C(F)(F)F)C(=O)c1ccccc1Cc1ccccc1,9.0,-0.1,101.2,1.0,2.7,5.3,nt,nt
CCOC(=O)c1cnc2cc(-c3ccc(Br)cc3)nn2c1C,1.9,1.0,95.7,0.8,3.4,3.8,114.1,114.4
